A selection: hits, their analogues and other compounds. The true share with any hit is near 7.9%.
HT1080NT lethal: kills 2HG-producing HT-1080-NT fibrosarcoma cells; HT-1080-NT fibrosarcoma viability, CellTiter-Glo ATP luminescence, 48 h; Potency, µM (doses to about 46.1 µM), actives largely listed as cytotoxic; hit rate 1.6% among 360,000;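 note: NT is the 2HG producing partner of a matched IDH1 knockdown line; nearly all actives have a fitted effect of over 55% in size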
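Viability of the 2HG-overproducing fibrosarcoma line after 48 hours of compound exposure at 37 degrees C was determined by luminescence with CellTiter-Glo, and concentration-effect curves were then fitted and categorized.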
SW480 rereplic: DNA re-replication induction in SW480 cells | Potency, µM (titrated, usually from 46.1 µM), usual class: activators | SW480 DNA re-replication, Hoechst DNA content imaging, 48 h | hit rate 1.8% among 340,000; note: nearly all actives have a fitted effect of over 55% in size
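First, 250 cells per well were seeded. Next, compound or vehicle (23 nL) was pinned in, plates sat 48 hr at 37 C. Finally Hoechst was added for 40 min before fluorescence scanning.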
HT1080 IDH1KD tx: HT-1080 IDH1 knockdown cell toxicity (counter line); HT-1080 IDH1 knockdown viability, ATP luminescence, 48 h; Potency, µM (highest dose often 46.1 µM), actives largely listed as cytotoxic; hit rate 2% among 360,000; AID 686971
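Assay cells: HT-1080 with IDH1 knockdown, 750 per well, RPMI/5% FBS. Exposure: 48 h at 37 °C following 2 h pre-incubation. Read: CellTiter-Glo luminescence; fitted concentration-response, curve class assigned.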
KB-3-1 cytotox: KB-3-1 parental cell cytotoxicity | KB-3-1 viability, CellTiter-Glo ATP luminescence, 72 h | hit rate 1.4% among 400,000 | Potency, µM (titrated, usually from 46.1 µM), usual class: cytotoxic; note: nearly all actives have a fitted effect of over 60% in size
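Cells are dispensed, compounds pinned in, plates held at 37 °C for 72 h, then CellTiter-Glo is added and luminescence read after 10 minutes. Cell line: parental KB-3-1 in phenol-red-free DMEM, 10% FBS.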
MCF10A rerep: induces DNA re-replication in MCF 10a normal breast cells; Potency, µM (doses to about 46.1 µM), actives largely listed as activators; MCF 10A DNA re-replication, Hoechst nuclear intensity, 48 h; hit rate 2.9% among 350,000; AID 624296; note: nearly all actives have a fitted effect of over 50% in size
KB-V1 MDR tox: KB-V1 MDR subline cytotoxicity. KB-V1 MDR cells viability, CellTiter-Glo, 72 h. Potency, µM (highest dose often 46.1 µM), usual class: cytotoxic. hit rate 3.4% among 400,000. AID 1347076; note: nearly all actives have a fitted effect of over 60% in size
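KB-V1 cells (P-gp-expressing MDR subline of KB-3-1) in phenol-red-free DMEM with 10% FBS were exposed to library compounds over a concentration series for 72 h at 37 degrees C. Viability read by CellTiter-Glo luminescence; concentration-effect curves fitted after normalization.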
A number is an active result; - = inactive; ? = inconclusive; . = no result shown; ! = not confirmed by another sample; [ ] = dose if it differs, or a comment. Calls come from the whole dose curve; as a rule, active = well fitted curve in the direction sought with a large enough effect; inconclusive = small, poorly fitted or top-dose-only effect, or another doubt; inactive = no such curve, though single readings can be large; an effect the other way counts as inactive or inconclusive.

SMILES	HT1080NT lethal	SW480 rereplic	HT1080 IDH1KD tx	KB-3-1 cytotox	MCF10A rerep	KB-V1 MDR tox
Cn1cc(S(=O)(=O)N2CCCCCC2)cc1C(=O)NCc1ccccc1Cl	.	.	.	-	.	-
CC(=O)N1c2ccc(S(=O)(=O)Nc3ccc(C)c(C)c3)cc2CC1C (centres undefined)	.	.	.	-	.	-
O=c1c2ccccc2oc2cc(NCCCn3ccnc3)ccc12	-	?	-	-	20.6µM	-
COc1ccc(C2c3ccc4ccccc4c3Oc3ncn(CCCO)c(=N)c32)cc1 (centres undefined)	18µM	?	?	-	?	-
CCOC(=O)c1cnc(SCc2nc(N)nc(Nc3ccc(F)cc3)n2)nc1N	-	?	?	?	3.66µM	?
COc1ccc2c(c1)O[C@@H](c1ccc3c(c1)OCO3)[C@H](OC(=O)Nc1cc(OC)c(OC)c(OC)c1)C2=O	.	16µM	.	.	3.7µM	.
Cc1[nH]c2ccc(C(=O)N3CCN(c4cccc(Cl)c4)CC3)cc2c1C	?	?	7.3µM	?	?	?
COc1ccc(NC(=O)Cn2c(=O)n(-c3ccc(C)cc3)c(=O)c3c2cnn3C)cc1	.	.	.	-	.	-
CC(C)Oc1ccc(CNC(=O)C2CCCN(S(=O)(=O)c3ccc4c(ccn4C)c3)C2)cc1 (centres undefined)	.	.	.	?	.	-
COc1cccc(NC(=O)COc2ccccc2)c1	-	-	-	-	23µM	-
Cc1oc2ncn(CC(C)C)c(=O)c2c1C(=O)NCCCN(Cc1ccccc1)C(C)C	.	.	.	-	.	?
CC(CC(=O)Nc1cc([N+](=O)[O-])ccc1Cl)c1ccccc1 (centres undefined)	-	-	-	-	-	?
O=C(NNc1cccc(Cl)c1)c1cccnc1Oc1ccccc1	?	-	6.5µM	-	?	-
Cc1cc(NC(=O)c2ccccc2Cl)ccc1NC(=O)c1ccccc1Cl	-	-	-	-	-	-
Cc1ccccc1C(=O)OCc1cc(=O)n2c(C)csc2n1	.	.	.	-	.	?
Cc1c(N=C2C=CC(=O)c3ccccc32)c(=O)n(-c2ccccc2)n1C	21µM	?	18µM	-	?	-
Cc1ccc(S(=O)(=O)N2CCN(c3nc(N(C)c4cc(Cl)ccc4O)nc4ccccc34)CC2)cc1	-	.	-	.	.	.
Cc1cccc(-c2ccc3ncnc(NCc4cccs4)c3c2)c1	.	-	.	13µM	-	-
CCOC(=O)N1CCC(n2c(SCC(=O)c3ccccc3)nc3ccsc3c2=O)CC1	-	-	-	-	-	-
CCOc1ccc(Cn2c(=O)sc3ccccc32)cc1OC	-	-	-	?	?	11.6µM
Cn1cc(C(C[N+](=O)[O-])c2ccccc2)c2ccccc21 (centres undefined)	?	10.3µM	?	?	13µM	?
CN(C)c1nc(SCCOC(=O)c2ccccc2)nc(N(C)C)n1	-	-	-	-	-	?
c1ccc(-c2nnc(-c3ccccn3)nc2NC2CCCCC2)cc1	?	?	?	16.4µM	10.3µM	?
CC(C(=O)Nc1ccccc1)N1CCN(c2ccccn2)CC1 (centres undefined)	-	-	-	-	-	-
Cc1ccc(O)c(C(=O)CC(=O)c2ccc(C(C)(C)C)cc2)c1	-	-	-	?	?	-
SMILES	HT1080NT lethal	SW480 rereplic	HT1080 IDH1KD tx	KB-3-1 cytotox	MCF10A rerep	KB-V1 MDR tox
COc1ccc(CNC(=O)c2cc3cc(OC)ccc3oc2=O)cc1	-	-	?	15µM!	16µM	?
CCCCCCCCC(=O)N/N=C/c1cccc(Br)c1	-	-	-	-	18µM	-
Cc1ccc(NC(=O)CN2C(=O)NC3(CCCCC3C)C2=O)cc1S(=O)(=O)N1CCOCC1 (centres undefined)	-	.	-	-	.	-
CC1(C)CC(=O)C(N=Nc2cc(C(F)(F)F)ccc2Cl)=C(O)C1	-	-	-	-	0.52µM	-
CC1CC(C)CN(S(=O)(=O)c2ccc(C(=O)Nc3nnc(C4CC4)o3)cc2)C1 (centres undefined)	-	-	-	?	-	5.2µM
Cc1nn(C)c(C)c1S(=O)(=O)N(CC(=O)NCCCOC(C)C)c1ccc(C(C)C)cc1	-	-	-	-	-	4.61µM
COc1nc(N(c2ccccc2)c2ccccc2)nc(-n2ccnc2)n1	-	-	-	-	16µM	?
CC(NC(=O)COC(=O)c1cc(NS(=O)(=O)c2ccc(Cl)c([N+](=O)[O-])c2)ccc1O)C1CC2CCC1C2 (centres undefined)	?	9.2µM	?	-	6.51µM	-
CCC(CC)C(=O)Nc1ccc(S(=O)(=O)N2CCC(c3nc4ccccc4s3)CC2)cc1	.	.	.	-	.	-
Cc1ccc(NC(=O)c2cc(S(=O)(=O)NCCC3=CCCCC3)ccc2F)cc1	-	-	-	?	?	2.3µM
Cc1nc([N+](=O)[O-])c(Br)n1CC(=O)c1ccc(F)cc1	?	?	18µM	-	21µM	-
COc1ccccc1NC(=O)C1=C(C)N(c2ccccc2)C(=S)NC1c1cccc(C(F)(F)F)c1 (centres undefined)	?	-	?	?	-	8.2µM
O=C(CCCN1C(=O)/C(=C/c2cccs2)SC1=S)Nc1cccnc1	-	-	-	-	-	-
CSc1cccc(NC(=O)COC(=O)C2(c3ccccc3)CC2)c1	-	?	-	-	-	18µM
CCOC(=O)c1c(C)c(C(=O)N(C)C2CCCCC2)c(C)n1C	-	-	-	-	-	15µM
CC(C)(C)n1nnnc1C(c1cc2ccccc2o1)N(Cc1ccccc1)Cc1ccccc1 (centres undefined)	-	.	?	?	.	20.6µM
Cc1cc(OCc2cc(C(=O)N(C)Cc3nonc3C)no2)cc(C)c1Cl	-	-	-	-	?	?
Oc1ccc(-c2cnc(-c3ccc(O)cc3)nc2)cc1	?	-	0.206µM	?	?	-
CCn1c(SCc2cccc(C)c2)nnc1-c1ccccc1	-	-	-	-	-	15µM
O=C(CCN1CCN(c2ccccc2F)CC1)c1ccc(Br)cc1	?	?	?	-	?	-
CCCCNC(=O)CSc1nc2ccccc2nc1Cc1ccc(Cl)cc1	.	.	.	-	.	-
CCNC(=O)C(=O)Nc1ccc2c(c1)N(S(=O)(=O)c1cccs1)CCC2	-	?	-	-	-	?
COc1cc(/C=C(\C#N)c2ccccn2)cc(OC)c1O	-	?	-	7.3µM	?	?

High-throughput results from PubChem.
